Measured values taken from PubChem BioAssay (Tox21).
Records with an inconclusive call do not appear. Entries that show only a call come without a potency. Active and inactive are the calls of the source. Calls come from the whole dose curve.
Potency is the fitted concentration of half-maximal effect.

Each molecule was assayed against Acetylcholinesterase (Homo sapiens) (UniProt P22303) (assay: Acetylcholinesterase (AChE) small molecule antagonists: fluorescence cell-based qHTS assay (AID 1347398; note: nearly all actives have a fitted effect of over 50% in size)). Conditions: SH-SY5Y cells; Potency: AChE activity; series mostly up to 115 µM.
Chain of Acetylcholinesterase (Homo sapiens) (P22303 whole entry, looked up): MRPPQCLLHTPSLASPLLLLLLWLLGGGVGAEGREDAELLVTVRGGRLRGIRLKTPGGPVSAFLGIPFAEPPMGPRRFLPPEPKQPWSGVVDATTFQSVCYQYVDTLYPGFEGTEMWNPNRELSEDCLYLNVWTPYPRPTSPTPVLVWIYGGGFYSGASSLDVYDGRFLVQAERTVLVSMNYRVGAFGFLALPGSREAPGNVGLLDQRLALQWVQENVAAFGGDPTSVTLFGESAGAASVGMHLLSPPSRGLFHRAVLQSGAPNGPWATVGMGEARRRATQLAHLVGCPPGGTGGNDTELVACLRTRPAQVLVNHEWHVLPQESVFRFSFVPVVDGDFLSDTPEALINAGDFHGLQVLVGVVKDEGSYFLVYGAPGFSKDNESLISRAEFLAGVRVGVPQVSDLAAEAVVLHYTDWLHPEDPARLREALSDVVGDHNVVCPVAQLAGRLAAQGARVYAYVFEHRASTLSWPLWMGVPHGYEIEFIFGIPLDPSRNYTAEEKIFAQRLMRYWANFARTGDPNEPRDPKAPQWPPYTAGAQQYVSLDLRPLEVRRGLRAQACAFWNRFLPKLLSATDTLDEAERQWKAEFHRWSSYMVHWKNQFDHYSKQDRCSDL
Summary of the method: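 Cellular AChE inhibition: SH-SY5Y cells treated with test chemical for 30 min at 37 C, then acetylthiocholine hydrolysis followed over 40 min at room temperature via thiocholine-reactive Thiolite Green fluorescence (490/520 nm).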
`Nc1ccc(Sc2ccc(N)cc2)cc1` was tested, and the Potency was “inactive”. With `Oc1ccccc1Br` the Potency was “inactive”. For `COc1ccc(N)cc1N`, the Potency was “inactive”. In the case of `CC(C)CCCCCOC(=O)c1ccccc1C(=O)OCCCCCC(C)C`, the Potency is reported as “inactive”. With `Clc1ccc(CO/N=C(\Cn2ccnc2)c2ccc(Cl)cc2Cl)c(Cl)c1` the Potency was “inactive”. For `O=[N+]([O-])c1c2ccccc2cc2ccccc12`, the Potency was “inactive”. `S=C=Nc1cccc2ccccc12` was tested, and the Potency was “inactive”. In the case of `CC(C)C(=O)Cl`, the Potency is reported as “inactive”. With `O=C(O)c1cc[c]([Hg][Cl])cc1` the Potency was 71 µM (active). With `O=C/C(Cl)=C(/Cl)C(=O)O` the Potency was “inactive”. With `CC(=[OH+])/C=C(/C)[O-].CC(=[OH+])/C=C(\C)[O-].CC(=[OH+])/C=C(\C)[O-].[Al]` the Potency was “inactive”. `CCOC(=O)C1(c2ccccc2)CCN(CCC(C#N)(c2ccccc2)c2ccccc2)CC1` was tested, and the Potency was “inactive”. For `CCOP(=O)(NC(C)C)Oc1ccc(SC)c(C)c1` (configuration not stated), the Potency was 15.9 µM (active). In the case of `Oc1ccc2ccc3cccc4ccc1c2c34`, the Potency is reported as “inactive”. `Nc1ccccc1C(=O)OC/C=C/c1ccccc1` was tested, and the Potency was “inactive”. In the case of `CN(CCCC(O)c1cccnc1)N=O` (configuration not stated), the Potency is reported as “inactive”. `C[C@]12CC[C@@H]3c4ccc(OC(=O)N(CCCl)CCCl)cc4CC[C@H]3[C@@H]1CC[C@@H]2O` was tested, and the Potency was “inactive”. In the case of `COc1ccc(/C(=C/C(=O)N2CCOCC2)c2ccc(Cl)cc2)cc1OC`, the Potency is reported as “inactive”. In the case of `CC(C)[C@H](C(=O)OC(C#N)c1cccc(Oc2ccccc2)c1)c1ccc(OC(F)F)cc1` (some centres not stated), the Potency is reported as “inactive”. In the case of `O=[N+]([O-])c1ccc2ccc3cccc4ccc1c2c34`, the Potency is reported as “inactive”. With `Oc1ccc(C2(c3ccc(O)cc3)c3ccccc3-c3ccccc32)cc1` the Potency was “inactive”. In the case of `N#CSCSC#N`, the Potency is reported as “inactive”. `BrCBr` was tested, and the Potency was “inactive”. In the case of `ClC(Cl)=C(c1ccc(Cl)cc1)c1ccc(Cl)cc1`, the Potency is reported as “inactive”. For `Clc1ccc(CSC(Cn2ccnc2)c2ccc(Cl)cc2Cl)cc1` (configuration not stated), the Potency was “inactive”. `CC(Cl)CN(C)C` (configuration not stated) was tested, and the Potency was “inactive”. With `O=C1C=CC(=O)c2ccccc21` the Potency was “inactive”. In the case of `C[C@]12CC[C@H](O)C[C@H]1CC[C@@H]1[C@@H]2C[C@@H](O)[C@]2(C)[C@@H](C3=CC(=O)OC3)CC[C@]12O`, the Potency is reported as “inactive”. For `COc1ccc(OC)c(CC(C)N)c1` (configuration not stated), the Potency was “inactive”. For `CCCCOP(=O)(CCCC)OCCCC`, the Potency was “inactive”. For `CC(C)(c1ccc(O)c(-c2ccccc2)c1)c1ccc(O)c(-c2ccccc2)c1`, the Potency was “inactive”. With `N#Cc1ccc(O)cc1` the Potency was “inactive”. In the case of `C1CCC2CCCCC2C1` (configuration not stated), the Potency is reported as “inactive”. With `CC1(C)CC/C(=C/c2ccc(Cl)cc2)C1(O)Cn1cncn1` (configuration not stated) the Potency was “inactive”. With `CCCN(CC)CC1COC2(CCC(C(C)(C)C)CC2)O1` (configuration not stated) the Potency was “inactive”. `Cc1ccc(CCl)cc1` was tested, and the Potency was “inactive”. `CCc1ccccc1C` was tested, and the Potency was “inactive”.
